# Assay results: PubChem BioAssay (NCI)
# The panel holds about 83,000 compounds, 20% with a hit somewhere; the sample as a whole holds those more often.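 Treatment: one concentration, 48 hours, 96-well format. Scoring: percent growth, with anything below 10 considered active.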 A number with no mark means an inactive call.
# Tested on: HL-60(TB) leukemia
# Assay: NCI-60 one-dose screen, 48 h (100 = growth as untreated, 0 = no growth, -100 = all killed)
# Details: 10 µM unless noted
row,Structure (SMILES),growth [%]
1,COCCNC1=C(Cl)C(=O)c2ccccc2C1=O,110
2,O=S(=O)(Cc1cccc2c(CS(=O)(=O)c3ccc(Cl)cc3)cccc12)c1ccc(Cl)cc1,93.5
3,Cc1ccc(NC(=S)NNC(=S)Nc2ccc(C)cc2)cc1,44.7
